From the supplement of paper PMC11732987, “Enantioselective OTUD7B fragment discovery through chemoproteomics screening and high-throughput optimisation” (Communications Chemistry, 2025)

Columns and labels:
Test in all cases: log2 ratio of Biotin-Ahx-Ub-VS probe labelling (fragment/DMSO); higher = less target engagement (more negative = stronger competition), active = hit call of the paper (q ≤ 0.05, log2 ratio ≤ -1)
Details in all cases: compound concentration: 200 uM; treatment time: 3 h
USP42 = biological target: T1, USP42 (UniProt Q9H9J4)
T1 sequence (whole entry): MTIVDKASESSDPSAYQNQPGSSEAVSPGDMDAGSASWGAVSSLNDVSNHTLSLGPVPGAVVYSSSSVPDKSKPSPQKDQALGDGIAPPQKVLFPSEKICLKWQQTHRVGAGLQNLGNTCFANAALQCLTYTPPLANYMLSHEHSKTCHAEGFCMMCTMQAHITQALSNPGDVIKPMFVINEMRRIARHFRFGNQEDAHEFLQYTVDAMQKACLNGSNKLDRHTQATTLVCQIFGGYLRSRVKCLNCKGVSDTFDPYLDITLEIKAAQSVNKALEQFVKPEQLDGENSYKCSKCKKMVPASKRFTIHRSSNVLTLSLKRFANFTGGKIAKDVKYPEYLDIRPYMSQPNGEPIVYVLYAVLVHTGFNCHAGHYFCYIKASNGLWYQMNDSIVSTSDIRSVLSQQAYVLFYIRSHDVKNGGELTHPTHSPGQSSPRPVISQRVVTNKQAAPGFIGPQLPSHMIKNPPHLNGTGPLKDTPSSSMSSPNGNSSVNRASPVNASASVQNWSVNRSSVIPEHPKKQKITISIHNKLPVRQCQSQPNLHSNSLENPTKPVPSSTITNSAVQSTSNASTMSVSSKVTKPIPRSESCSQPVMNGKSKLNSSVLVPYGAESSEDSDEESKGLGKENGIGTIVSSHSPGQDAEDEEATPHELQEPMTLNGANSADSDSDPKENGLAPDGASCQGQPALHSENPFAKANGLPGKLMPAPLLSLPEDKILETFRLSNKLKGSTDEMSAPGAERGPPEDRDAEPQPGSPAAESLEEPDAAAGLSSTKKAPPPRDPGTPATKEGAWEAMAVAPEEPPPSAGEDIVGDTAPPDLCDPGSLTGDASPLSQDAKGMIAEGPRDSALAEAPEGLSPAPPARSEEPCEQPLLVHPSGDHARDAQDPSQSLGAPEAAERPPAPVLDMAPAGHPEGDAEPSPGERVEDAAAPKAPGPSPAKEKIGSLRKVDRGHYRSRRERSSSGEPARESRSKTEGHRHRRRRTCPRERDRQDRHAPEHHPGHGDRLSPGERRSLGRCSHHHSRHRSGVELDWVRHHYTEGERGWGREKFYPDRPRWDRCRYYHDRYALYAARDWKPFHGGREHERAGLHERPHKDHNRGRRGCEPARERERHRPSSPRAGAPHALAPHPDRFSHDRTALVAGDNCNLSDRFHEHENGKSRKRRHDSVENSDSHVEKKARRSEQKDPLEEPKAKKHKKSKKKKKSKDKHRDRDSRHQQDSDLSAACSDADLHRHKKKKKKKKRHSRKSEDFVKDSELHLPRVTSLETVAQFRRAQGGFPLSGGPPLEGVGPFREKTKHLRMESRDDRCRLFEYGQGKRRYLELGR
Method in brief: (§1)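 HEK293T lysate in Tris/CHAPS/IGEPAL buffer with protease inhibitors (495 µg per sample) was given fragment at 200 µM or vehicle for 3 h, in triplicate. It then received Biotin-Ahx-Ub-VS at 0.5 µM final for 1 h. Labelled DUBs were NeutrAvidin-enriched, digested with LysC and trypsin, and run by diaPASEF LC-MS/MS. Values are average log2 fragment/vehicle ratios by unpaired t-test on global-median-normalised Spectronaut quantities of proteins with ≥2 unique peptides.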

USP46 = USP46 (UniProt P62068)
Chain of USP46 (P62068 whole entry): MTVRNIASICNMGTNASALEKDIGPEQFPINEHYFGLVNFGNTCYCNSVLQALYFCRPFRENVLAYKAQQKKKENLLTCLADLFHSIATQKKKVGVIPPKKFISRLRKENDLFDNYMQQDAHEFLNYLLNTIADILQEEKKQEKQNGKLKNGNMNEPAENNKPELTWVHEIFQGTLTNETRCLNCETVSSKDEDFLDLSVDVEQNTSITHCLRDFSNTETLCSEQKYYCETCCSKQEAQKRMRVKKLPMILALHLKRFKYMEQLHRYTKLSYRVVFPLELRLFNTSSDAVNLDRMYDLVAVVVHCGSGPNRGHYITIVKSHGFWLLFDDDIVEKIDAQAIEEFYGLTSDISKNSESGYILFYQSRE
Method in brief: as §1

USP47 = biological target: T2, USP47 (UniProt Q96K76)
T2 sequence (whole entry): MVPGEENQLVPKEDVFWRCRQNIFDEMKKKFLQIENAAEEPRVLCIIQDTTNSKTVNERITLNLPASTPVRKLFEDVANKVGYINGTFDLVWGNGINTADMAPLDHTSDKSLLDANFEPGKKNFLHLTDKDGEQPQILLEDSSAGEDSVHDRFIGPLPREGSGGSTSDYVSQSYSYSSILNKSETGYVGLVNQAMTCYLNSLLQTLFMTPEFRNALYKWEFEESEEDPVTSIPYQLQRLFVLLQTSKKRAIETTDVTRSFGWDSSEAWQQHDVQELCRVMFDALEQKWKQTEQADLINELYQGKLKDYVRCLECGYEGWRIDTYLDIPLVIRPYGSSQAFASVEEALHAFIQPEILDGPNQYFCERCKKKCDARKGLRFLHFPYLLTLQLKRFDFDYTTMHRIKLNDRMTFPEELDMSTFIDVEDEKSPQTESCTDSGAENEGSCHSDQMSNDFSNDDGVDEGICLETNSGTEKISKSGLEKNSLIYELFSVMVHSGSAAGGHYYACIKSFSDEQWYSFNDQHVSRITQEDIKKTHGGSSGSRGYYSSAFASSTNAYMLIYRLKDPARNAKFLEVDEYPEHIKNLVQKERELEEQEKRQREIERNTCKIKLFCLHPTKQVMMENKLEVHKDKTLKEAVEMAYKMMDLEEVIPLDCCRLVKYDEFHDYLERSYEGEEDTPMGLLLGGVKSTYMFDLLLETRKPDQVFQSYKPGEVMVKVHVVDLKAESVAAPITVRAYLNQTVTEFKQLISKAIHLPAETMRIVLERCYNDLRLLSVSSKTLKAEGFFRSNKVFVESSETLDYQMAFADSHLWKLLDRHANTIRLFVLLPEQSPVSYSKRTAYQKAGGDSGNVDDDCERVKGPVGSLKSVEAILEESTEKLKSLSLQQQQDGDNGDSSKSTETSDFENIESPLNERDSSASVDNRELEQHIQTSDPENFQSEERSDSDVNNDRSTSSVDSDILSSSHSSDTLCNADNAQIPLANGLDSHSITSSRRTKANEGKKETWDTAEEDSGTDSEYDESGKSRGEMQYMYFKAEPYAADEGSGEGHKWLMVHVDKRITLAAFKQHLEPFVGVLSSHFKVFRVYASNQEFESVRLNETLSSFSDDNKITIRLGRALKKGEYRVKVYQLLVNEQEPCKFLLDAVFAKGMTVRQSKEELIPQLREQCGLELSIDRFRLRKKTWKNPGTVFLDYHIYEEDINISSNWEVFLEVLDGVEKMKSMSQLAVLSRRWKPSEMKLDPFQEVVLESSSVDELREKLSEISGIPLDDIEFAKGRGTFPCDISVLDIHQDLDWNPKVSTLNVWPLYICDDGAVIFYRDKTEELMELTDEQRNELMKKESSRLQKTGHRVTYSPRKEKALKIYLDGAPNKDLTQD
Method in brief: as §1

USP48 = biological target: T3, USP48 (UniProt Q86UV5)
T3 sequence (whole entry): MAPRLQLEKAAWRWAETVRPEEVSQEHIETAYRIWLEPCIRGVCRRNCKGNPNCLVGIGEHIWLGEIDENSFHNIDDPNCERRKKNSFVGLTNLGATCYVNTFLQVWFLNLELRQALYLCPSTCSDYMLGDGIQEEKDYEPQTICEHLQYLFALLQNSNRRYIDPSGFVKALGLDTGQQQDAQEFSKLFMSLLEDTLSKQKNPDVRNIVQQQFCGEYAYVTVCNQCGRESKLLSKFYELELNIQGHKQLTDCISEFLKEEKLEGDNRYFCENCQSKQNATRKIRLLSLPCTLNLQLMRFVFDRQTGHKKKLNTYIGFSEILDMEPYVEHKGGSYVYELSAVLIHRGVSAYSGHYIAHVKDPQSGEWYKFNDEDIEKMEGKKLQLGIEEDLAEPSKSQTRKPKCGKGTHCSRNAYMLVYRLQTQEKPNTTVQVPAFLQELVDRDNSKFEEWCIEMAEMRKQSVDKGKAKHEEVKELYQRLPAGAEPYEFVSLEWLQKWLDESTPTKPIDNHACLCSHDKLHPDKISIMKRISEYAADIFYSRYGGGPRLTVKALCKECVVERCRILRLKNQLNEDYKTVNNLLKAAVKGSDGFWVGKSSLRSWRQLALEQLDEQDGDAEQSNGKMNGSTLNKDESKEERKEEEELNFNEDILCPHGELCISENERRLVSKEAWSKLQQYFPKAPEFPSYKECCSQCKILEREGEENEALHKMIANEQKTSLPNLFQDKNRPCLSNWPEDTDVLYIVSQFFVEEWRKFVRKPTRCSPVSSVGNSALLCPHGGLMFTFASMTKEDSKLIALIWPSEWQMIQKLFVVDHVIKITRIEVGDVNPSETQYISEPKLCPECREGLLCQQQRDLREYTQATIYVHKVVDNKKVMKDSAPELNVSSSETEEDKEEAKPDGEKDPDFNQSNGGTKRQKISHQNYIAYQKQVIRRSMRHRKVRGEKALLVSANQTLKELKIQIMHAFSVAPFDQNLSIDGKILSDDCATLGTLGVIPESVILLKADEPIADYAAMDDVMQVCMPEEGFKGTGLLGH
Method in brief: as §1

USP5 = biological target: T4, USP5 (UniProt P45974)
T4 sequence (whole entry): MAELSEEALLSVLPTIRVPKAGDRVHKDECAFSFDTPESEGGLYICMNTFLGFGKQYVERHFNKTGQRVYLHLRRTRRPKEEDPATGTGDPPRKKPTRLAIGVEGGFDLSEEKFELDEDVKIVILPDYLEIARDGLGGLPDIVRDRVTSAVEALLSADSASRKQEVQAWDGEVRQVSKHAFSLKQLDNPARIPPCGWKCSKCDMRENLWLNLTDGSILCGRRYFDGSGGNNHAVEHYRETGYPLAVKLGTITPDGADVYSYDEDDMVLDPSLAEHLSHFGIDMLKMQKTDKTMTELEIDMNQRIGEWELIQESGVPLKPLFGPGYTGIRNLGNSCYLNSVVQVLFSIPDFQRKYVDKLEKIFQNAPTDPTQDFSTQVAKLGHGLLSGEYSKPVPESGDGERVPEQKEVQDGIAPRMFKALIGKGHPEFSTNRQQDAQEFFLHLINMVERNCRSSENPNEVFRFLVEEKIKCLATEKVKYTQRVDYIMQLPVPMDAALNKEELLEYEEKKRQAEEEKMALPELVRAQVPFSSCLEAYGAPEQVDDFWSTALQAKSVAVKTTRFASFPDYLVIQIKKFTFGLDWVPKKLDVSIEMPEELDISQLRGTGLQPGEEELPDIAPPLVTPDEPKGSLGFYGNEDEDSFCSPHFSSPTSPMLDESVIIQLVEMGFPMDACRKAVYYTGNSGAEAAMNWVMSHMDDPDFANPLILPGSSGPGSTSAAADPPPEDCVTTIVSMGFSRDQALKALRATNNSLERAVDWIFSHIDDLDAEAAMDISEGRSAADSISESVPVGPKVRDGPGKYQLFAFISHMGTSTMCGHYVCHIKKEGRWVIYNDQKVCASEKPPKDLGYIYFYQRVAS
Method in brief: as §1

USP54 = USP54 (UniProt Q70EL1)
Chain of USP54 (Q70EL1 whole entry): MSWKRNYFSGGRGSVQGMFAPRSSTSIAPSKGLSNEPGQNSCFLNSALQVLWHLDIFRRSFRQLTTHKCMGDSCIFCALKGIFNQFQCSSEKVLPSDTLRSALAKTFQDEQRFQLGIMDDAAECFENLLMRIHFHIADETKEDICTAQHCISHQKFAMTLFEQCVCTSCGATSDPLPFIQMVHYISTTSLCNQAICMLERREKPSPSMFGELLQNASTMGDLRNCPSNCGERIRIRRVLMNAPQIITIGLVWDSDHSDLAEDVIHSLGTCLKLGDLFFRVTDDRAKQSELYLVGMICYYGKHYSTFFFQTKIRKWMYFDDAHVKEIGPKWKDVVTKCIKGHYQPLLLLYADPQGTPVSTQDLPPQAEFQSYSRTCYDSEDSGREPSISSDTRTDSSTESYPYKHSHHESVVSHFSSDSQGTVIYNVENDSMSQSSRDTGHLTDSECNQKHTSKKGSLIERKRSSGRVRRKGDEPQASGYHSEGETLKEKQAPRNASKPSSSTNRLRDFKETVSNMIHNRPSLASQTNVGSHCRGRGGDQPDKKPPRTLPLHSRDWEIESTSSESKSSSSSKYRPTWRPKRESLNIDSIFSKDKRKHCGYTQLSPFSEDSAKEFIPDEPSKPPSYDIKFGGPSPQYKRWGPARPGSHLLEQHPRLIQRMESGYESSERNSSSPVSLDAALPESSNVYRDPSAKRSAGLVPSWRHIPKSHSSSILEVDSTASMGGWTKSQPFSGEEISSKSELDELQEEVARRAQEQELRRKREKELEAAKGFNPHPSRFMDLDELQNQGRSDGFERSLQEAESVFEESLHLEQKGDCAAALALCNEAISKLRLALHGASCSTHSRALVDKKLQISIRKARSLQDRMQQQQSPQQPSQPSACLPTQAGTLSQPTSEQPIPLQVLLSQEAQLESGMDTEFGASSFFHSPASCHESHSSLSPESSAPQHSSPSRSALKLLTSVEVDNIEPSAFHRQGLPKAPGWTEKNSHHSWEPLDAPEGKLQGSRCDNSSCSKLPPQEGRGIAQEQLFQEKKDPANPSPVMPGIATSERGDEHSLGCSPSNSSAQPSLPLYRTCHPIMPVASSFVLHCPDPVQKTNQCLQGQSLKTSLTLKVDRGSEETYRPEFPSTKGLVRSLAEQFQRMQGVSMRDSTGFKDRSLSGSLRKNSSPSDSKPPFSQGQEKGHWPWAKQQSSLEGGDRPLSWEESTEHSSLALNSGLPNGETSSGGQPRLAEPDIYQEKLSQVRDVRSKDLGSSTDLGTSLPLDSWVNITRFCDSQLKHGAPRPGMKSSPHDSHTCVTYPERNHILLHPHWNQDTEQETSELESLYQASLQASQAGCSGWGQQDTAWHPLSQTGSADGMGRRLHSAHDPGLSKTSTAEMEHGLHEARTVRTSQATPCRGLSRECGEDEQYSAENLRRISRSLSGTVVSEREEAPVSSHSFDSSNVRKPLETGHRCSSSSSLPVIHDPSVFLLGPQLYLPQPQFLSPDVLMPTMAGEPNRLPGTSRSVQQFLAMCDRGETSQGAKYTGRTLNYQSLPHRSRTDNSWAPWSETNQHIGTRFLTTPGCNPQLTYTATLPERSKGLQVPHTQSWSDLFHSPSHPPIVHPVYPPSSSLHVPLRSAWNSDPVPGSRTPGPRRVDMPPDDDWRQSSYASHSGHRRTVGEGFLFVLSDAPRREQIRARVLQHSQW
Method in brief: as §1

USP7 = USP7 (UniProt Q93009)
Chain of USP7 (Q93009 whole entry, looked up): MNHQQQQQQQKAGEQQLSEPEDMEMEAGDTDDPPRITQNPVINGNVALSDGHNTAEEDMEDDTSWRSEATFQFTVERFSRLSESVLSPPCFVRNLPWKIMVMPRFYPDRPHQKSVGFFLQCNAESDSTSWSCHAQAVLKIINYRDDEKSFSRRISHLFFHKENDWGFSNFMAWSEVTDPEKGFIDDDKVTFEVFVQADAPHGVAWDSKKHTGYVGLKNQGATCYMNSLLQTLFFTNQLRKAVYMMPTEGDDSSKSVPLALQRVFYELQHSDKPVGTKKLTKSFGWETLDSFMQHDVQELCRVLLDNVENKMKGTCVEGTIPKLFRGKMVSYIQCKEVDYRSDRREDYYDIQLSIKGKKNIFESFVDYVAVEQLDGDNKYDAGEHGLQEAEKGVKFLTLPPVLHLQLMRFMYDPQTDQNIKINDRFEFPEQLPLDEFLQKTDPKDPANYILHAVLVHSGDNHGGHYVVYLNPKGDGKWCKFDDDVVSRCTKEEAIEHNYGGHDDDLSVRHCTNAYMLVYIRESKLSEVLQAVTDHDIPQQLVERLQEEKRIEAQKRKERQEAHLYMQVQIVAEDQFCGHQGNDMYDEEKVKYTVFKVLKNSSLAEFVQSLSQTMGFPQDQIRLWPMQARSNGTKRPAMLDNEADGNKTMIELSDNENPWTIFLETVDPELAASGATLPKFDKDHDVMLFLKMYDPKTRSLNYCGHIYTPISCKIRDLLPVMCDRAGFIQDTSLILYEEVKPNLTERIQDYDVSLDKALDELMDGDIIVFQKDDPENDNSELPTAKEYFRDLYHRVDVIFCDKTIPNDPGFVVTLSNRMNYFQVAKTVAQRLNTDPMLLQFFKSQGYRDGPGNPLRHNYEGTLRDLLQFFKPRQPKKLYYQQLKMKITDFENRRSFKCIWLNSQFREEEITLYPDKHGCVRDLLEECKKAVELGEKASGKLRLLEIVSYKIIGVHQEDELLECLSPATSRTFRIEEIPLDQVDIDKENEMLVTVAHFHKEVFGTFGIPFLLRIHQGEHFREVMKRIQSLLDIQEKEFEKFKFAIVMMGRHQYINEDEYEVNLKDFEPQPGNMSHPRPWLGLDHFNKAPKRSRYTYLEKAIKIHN
Method in brief: as §1

USP8 = biological target: T5, USP8 (UniProt P40818)
T5 sequence (whole entry): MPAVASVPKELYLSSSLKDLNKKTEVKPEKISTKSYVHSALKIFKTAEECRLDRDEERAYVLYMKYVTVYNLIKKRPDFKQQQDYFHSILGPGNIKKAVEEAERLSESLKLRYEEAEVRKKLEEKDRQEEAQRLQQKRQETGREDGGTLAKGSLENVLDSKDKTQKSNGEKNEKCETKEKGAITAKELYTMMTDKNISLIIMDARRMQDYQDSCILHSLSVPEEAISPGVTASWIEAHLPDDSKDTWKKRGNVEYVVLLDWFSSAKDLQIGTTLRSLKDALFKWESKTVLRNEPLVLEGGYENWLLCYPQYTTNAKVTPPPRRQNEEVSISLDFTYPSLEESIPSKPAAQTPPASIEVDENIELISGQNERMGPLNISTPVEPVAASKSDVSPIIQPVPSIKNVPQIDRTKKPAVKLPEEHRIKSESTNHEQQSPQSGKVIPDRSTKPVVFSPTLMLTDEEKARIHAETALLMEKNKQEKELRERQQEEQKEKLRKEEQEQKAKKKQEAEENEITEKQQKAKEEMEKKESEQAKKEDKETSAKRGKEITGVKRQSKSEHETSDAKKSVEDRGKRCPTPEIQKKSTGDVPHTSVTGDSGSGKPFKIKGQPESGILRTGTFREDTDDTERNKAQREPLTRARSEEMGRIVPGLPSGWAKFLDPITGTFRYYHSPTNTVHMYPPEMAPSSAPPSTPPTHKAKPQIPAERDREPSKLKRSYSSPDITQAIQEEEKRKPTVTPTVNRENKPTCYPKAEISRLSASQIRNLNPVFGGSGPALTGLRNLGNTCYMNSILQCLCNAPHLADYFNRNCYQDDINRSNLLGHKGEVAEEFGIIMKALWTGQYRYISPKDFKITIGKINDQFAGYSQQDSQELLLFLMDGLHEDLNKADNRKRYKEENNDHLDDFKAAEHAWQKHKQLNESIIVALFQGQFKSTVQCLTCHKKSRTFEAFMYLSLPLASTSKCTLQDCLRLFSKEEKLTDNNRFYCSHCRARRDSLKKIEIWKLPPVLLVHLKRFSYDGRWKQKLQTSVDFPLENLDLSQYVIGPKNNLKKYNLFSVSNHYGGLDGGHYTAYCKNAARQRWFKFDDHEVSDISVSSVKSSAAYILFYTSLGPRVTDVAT
Method in brief: as §1

USP9X = USP9X (UniProt Q93008)
Method in brief: as §1

UniProt O00487 = biological target: UniProt O00487
Chain of UniProt O00487 (O00487 whole entry): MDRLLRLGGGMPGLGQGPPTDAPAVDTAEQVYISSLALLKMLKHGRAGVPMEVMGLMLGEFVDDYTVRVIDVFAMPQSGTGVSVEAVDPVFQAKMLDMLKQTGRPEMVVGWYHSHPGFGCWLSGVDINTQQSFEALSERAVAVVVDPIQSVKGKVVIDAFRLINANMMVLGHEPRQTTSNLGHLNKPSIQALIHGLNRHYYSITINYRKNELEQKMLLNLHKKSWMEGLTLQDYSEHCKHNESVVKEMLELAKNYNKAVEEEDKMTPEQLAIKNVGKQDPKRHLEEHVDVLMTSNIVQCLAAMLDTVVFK
Method in brief: as §1

Measured: log2 ratio of Biotin-Ahx-Ub-VS probe labelling

N#Cc1cnn(-c2ccccc2)c1NC(=O)CCl
inactive: USP42 -0.0771 | USP46 -0.0464 | USP47 -0.263 | USP48 -0.451 | USP5 -0.203 | USP54 0.718 | USP7 -0.45 | USP8 -0.512 | USP9X -0.317 | UniProt O00487 -0.0605
